Among all 16,000 compounds or so, about 5,800 (36%) were called active. Inconclusive results (about 23%) are left out. Some of the results follow. Some compounds were tested as several samples or in several runs, with calls that do not always agree. A number with no mark means an inactive call. Calls follow the shape of the dose curve; as a rule, active = well fitted curve in the direction sought with a large enough effect; inconclusive = small, poorly fitted or top-dose-only effect, or effect the other way; inactive = no such curve, though single readings can be large or run the other way.

This note sets out measurements from PubChem BioAssay AID1851 (National Center for Advancing Translational Sciences (NCATS), 2009).
% is scaled to controls: 0 for no effect and ±100 for the full control effect.

For the experiment, the target named is Cytochrome P450 2C19 (Homo sapiens) (UniProt P33261). Briefly: Cytochrome panel assay with activity outcomes. Conditions: recombinant CYP, pro-luciferin dealkylation, luminescence, p450-cyp2c19; series mostly up to 57.1 µM.
Cytochrome P450 2C19 (Homo sapiens), sequence (P33261 whole entry, looked up): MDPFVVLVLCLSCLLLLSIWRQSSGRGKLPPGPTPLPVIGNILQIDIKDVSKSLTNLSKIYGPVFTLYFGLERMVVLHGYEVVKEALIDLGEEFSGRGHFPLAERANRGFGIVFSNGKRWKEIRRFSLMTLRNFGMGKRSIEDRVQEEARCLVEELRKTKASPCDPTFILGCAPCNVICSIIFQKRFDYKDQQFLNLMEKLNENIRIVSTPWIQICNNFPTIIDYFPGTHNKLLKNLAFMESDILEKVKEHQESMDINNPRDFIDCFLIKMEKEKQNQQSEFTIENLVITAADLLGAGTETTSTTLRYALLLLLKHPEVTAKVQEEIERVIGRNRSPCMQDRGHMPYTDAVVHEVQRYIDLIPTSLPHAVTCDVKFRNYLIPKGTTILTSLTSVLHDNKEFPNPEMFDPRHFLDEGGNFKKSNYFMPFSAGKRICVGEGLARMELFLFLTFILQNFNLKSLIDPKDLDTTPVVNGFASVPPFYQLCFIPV
Take `COc1cc([C@H]2c3cc4c(cc3[C@@H](O)[C@@H]3COC(=O)[C@H]23)OCO4)cc(OC)c1OC`: the AC50 – broadly, the concentration at which the activity in the assay is half-maximal – was 10 µM (active). `C/C=C1\C[C@H](C)[C@@](O)(CO)C(=O)OCC2=CCN3CC[C@@H](OC1=O)[C@@H]23`: the activity, negative = inhibition is -42% [at 25.6 µM]. For `CC(=O)[C@@H]1CC[C@@H]2[C@@H]3CCC4=CC(=O)CC[C@@]4(C)[C@H]3CC[C@]21C`, the AC50 entry is “inactive”. `Nc1nc(OCc2ccccc2)c2[nH]cnc2n1`: the AC50 was 6.31 µM (active). Take `S=P(C1CCCCC1)(C1CCCCC1)[C@H](c1cccnc1)N1CCCC1`: the AC50 was 1.26 µM (active). For `O=C1NCN(c2ccccc2)C12CCN(C[C@H]1COc3ccccc3O1)CC2`, the AC50 was 7.94 µM (active). `CN1C(=O)CCS(=O)(=O)[C@@H]1c1ccc(Cl)cc1`: the activity, negative = inhibition was 12.3% [at 25.6 µM].

As to `CCCN1CCO[C@@H]2c3cc(O)ccc3OC[C@@H]21`, the AC50 was 10 µM (active). As for `COc1ccc2c(c[n+](C)c3c4cc5c(cc4ccc23)OCO5)c1OC`, the AC50 was 10 µM (active).

Regarding `O=c1c2ccccc2c2ccccc2c(=O)n1-c1cc2c3ccccc3ccc2c2ccccc12`, the AC50 is 0.158 µM (active). On to `O[C@@H](c1cc(-c2ccccc2)nc2c1ccc1ccccc12)[C@@H]1CCCCN1`, for which the activity, negative = inhibition was -42.2% [at 11.4 µM]. On the same count and under the same terms, then `NCCP(=O)(O)O`, with 26% [at 11.4 µM].

Turning to `COc1ccc2c(c1)C13CCCC[C@@H]1C(C2)N(C)CC3` (stereo partly specified), the activity, negative = inhibition is 21.6% [at 25.6 µM]. With `O=c1cc(-c2ccc(O)cc2)oc2cc(O)cc(O)c12`, the AC50 result was “inactive”.

Consider `O=C1c2cc([N+](=O)[O-])ccc2-c2ccc3c4ccc5c6c(ccc(c7ccc1c2c73)c64)C(=O)c1cc([N+](=O)[O-])ccc1-5`, for which the activity, negative = inhibition was -4.82% [at 11.4 µM]. Consider `OC(c1ccccc1)(c1ccccc1)C1CCNCC1`, for which the AC50 result was “inactive”.

With `CC(C)CN1CC2(CCN(C(=O)c3ccncc3)CC2)C1`, the AC50 result was “inactive”. Still for that read-out and setting: next, `COc1ccc2c3c1O[C@@H]1C(=O)CC[C@@]4(O)[C@@H](C2)N(CC2CC2)CC[C@]314`: “inactive”; `CP(=O)(O)CCCN`: “inactive”.

As to `N[C@H](Cc1ccc2oc3cc(=O)c4ccccc4c-3nc2c1)C(=O)O`, the activity, negative = inhibition is -35.8% [at 11.4 µM]. `O=C(O)C(C(=O)O)P(=S)(S)c1ccccc1` (stereo unspecified): the activity, negative = inhibition was 23.5% [at 11.4 µM].

In the case of `CN(C)[C@@H]1C(=O)C(C(N)=O)=C(O)[C@]2(O)C(=O)C3=C(O)c4c(O)cccc4[C@@](C)(O)[C@H]3[C@H](O)[C@@H]12`, the AC50 entry is “inactive”. For `CC[C@@H]1CN2CCc3cc(OC)c(OC)cc3[C@H]2C[C@@H]1C[C@@H]1NCCc2cc(O)c(OC)cc21`, the AC50 entry was “inactive”. As for `CN(C)CS/C(N)=N/[C@H](O)C(Cl)(Cl)Cl`, the activity, negative = inhibition is -3.05% [at 11.4 µM]. Regarding `Cc1c2ccncc2c(C)c2c1[nH]c1ccccc12`, the AC50 is 3.16 µM (active). On to `CCOC(=O)c1ncn2c1CN(C)C(=O)c1cc(F)ccc1-2`, for which the concentration at half-maximal activity (AC50) was 1.58 µM (active).

`CCCn1c(=O)c2[nH]c(C3CCCC3)nc2n(CCCOC(=O)c2ccc(S(=O)(=O)F)cc2)c1=O`: the AC50 entry is “inactive”. Regarding `Fc1ccc(CCNCc2ccc(Cl)c(Cl)c2)cc1`, the AC50 is 0.316 µM (active). On the same count and under the same terms, then `CCCN1CCC[C@H](c2cccc(C#N)c2)C1`, with “inactive”; and `O=C(O)[C@H]1[C@H](C(=O)O)[C@H]2CC[C@@H]1O2`, with “inactive”.

For `C[C@H](N)[C@@H](O)c1ccccc1`, the AC50 result was “inactive”. The same measure, in the same setting: next, `CC(C)COC(=O)OCN1C(=O)CN(CCN2CC(=O)N(COC(=O)OCC(C)C)C(=O)C2)CC1=O`: “inactive”; `c1ccc(CCCCN2CCC(c3ccccc3)CC2)cc1`: 15.8 µM (active). In the case of `O=C1OC(=O)[C@@H]2[C@@H]1[C@@H]1CC[C@H]2O1`, the AC50 entry is “inactive”.

As to `O=C1CS[C@@H](c2ccccc2Cl)c2cc(Cl)ccc2N1`, the AC50 is 25.1 µM (active). Consider `Cc1ccc(S(=O)(=O)O[C@H]2CN3CCC2CC3)cc1`, for which the activity, negative = inhibition was 21.1% [at 11.4 µM]. As to `NO`, the AC50 result is “inactive”. As for `O=C(c1ccccc1F)c1cn(Cc2ccccc2)c2ccccc12`, the AC50 is 1.26 µM (active). For `NCC[C@H](O)C(=O)N[C@H]1C[C@@H](N)[C@@H](O[C@H]2O[C@@H](CN)[C@@H](O)[C@@H](O)[C@@H]2N)[C@@H](O[C@H]2O[C@@H](CO)[C@@H](O)[C@@H]2O)[C@@H]1O`, the AC50 entry is “inactive”. For the compound `Cc1cccc([C@H](C)c2cnc[nH]2)c1C`, the AC50 was 5.01 µM (active). `CN1[C@@H](C[C@@H](O)c2ccccc2)CCC[C@@H]1C[C@H](O)c1ccccc1`: the AC50 result was “inactive”.

In the case of `CCN1C[C@@]2(COC)CC[C@H](OC)[C@]34[C@@H]1[C@]1(OCO[C@@]15C[C@@H](OC)C1C[C@H]3[C@H]5[C@@H]1OC)[C@H](O)[C@@H]24`, the activity, negative = inhibition was 8.77% [at 25.6 µM]. On to `NC(N)=NN=Cc1c(Cl)cccc1Cl`, for which the AC50 entry was “inactive”. On the same count and under the same terms, next, `Oc1ccc2c3c1O[C@H]1c4[nH]c5c(c4C[C@@]4(O)[C@@H](C2)N(CC2CC2)CC[C@]314)C[C@]1(O)[C@H]2Cc3ccc(O)c4c3[C@@]1(CCN2CC1CC1)[C@@H]5O4`: “inactive”. As to `c1ccc2c([C@@H]3CCN(CCN4CCOCC4)C3)c[nH]c2c1`, the activity, negative = inhibition was 23.2% [at 11.4 µM]. For `C[C@@]12CC(=O)[C@H]3[C@@H](CCC4=CC(=O)CC[C@]43C)[C@H]1CCC2=O`, the AC50 entry was “inactive”.

As to `Cc1sc2c(c1C)C(c1ccc(C(C)(C)C)cc1)=NCC(=O)N2CC(=O)Nc1nccs1`, the AC50 is 6.31 µM (active).

As for `CN1C(=O)C(=Cc2ccccc2Oc2ccc(Cl)c(F)c2)C(=O)N(C)C1=O`, the AC50 was 3.55 µM (active).

As to `CCCCCCCCCOc1ccc2[nH]cc(CCN)c2c1`, the AC50 is 10 µM (active). With `C[C@]12N[C@H](Cc3ccccc31)c1ccccc12`, the AC50 result was “inactive”. For the compound `CN1C(=O)COc2c(C(=O)N[C@@H]3CN4CCC3CC4)cc(Cl)cc21`, the AC50 result is “inactive”. The same measure, in the same setting: then `CN(C)[C@H]1C(=O)C(C(N)=O)=C(O)[C@]2(O)C(=O)C3=C(O)c4c(O)cccc4[C@@](C)(O)[C@H]3C[C@@H]12`, with “inactive”; and `CCCN1CCc2cccc3c2[C@@H]1Cc1ccc(O)c(O)c1-3`, with “inactive”. On the same count and under the same terms, next, `O=C(Nc1ccc(Cl)cc1C(=O)c1ccccc1Cl)c1ccco1`: 2.82 µM (active). As to `Cc1ccc2c(c1)C1CN(C)CCC1N2C(=O)Nc1cccc(Cl)c1` (stereo unspecified), the AC50 was 25.1 µM (active). Consider `O=C(O)[C@H]1C[C@@H]1[C@H](NP(=O)(c1ccccc1)c1ccccc1)c1ccccc1`, for which the AC50 entry was “inactive”. For the compound `c1ccc(N2CC[C@@]3(CCCNC3)C2)cc1`, the AC50 entry is “inactive”. In the case of `COc1cc2c(cc1O)C[C@H]1c3c(cc(O)c(OC)c3-2)CCN1C`, the AC50 result is “inactive”. Turning to `C=CCO[C@@H](Cn1ccnc1)c1ccc(Cl)cc1Cl`, the AC50 was 0.01 µM (active).

Regarding `CCCc1cc2c(n1Cc1cccc(Cl)c1)C(C)C1CN(C(=O)c3ccccc3)C(C)(C(=O)OC)C21` (stereo unspecified), the AC50 was 15.8 µM (active). Turning to `N[C@H](CCCCCP(=O)(O)O)C(=O)O`, the AC50 entry is “inactive”.
